Legend:
Test in all cases: log2 ratio of Biotin-Ahx-Ub-VS probe labelling (fragment/DMSO); higher = less target engagement (more negative = stronger competition), active = hit call of the paper (q ≤ 0.05, log2 ratio ≤ -1)
Conditions in all cases: compound concentration: 200 uM; treatment time: 3 h
USP19 = target: T1, USP19 (UniProt O94966)
T1 sequence (whole entry): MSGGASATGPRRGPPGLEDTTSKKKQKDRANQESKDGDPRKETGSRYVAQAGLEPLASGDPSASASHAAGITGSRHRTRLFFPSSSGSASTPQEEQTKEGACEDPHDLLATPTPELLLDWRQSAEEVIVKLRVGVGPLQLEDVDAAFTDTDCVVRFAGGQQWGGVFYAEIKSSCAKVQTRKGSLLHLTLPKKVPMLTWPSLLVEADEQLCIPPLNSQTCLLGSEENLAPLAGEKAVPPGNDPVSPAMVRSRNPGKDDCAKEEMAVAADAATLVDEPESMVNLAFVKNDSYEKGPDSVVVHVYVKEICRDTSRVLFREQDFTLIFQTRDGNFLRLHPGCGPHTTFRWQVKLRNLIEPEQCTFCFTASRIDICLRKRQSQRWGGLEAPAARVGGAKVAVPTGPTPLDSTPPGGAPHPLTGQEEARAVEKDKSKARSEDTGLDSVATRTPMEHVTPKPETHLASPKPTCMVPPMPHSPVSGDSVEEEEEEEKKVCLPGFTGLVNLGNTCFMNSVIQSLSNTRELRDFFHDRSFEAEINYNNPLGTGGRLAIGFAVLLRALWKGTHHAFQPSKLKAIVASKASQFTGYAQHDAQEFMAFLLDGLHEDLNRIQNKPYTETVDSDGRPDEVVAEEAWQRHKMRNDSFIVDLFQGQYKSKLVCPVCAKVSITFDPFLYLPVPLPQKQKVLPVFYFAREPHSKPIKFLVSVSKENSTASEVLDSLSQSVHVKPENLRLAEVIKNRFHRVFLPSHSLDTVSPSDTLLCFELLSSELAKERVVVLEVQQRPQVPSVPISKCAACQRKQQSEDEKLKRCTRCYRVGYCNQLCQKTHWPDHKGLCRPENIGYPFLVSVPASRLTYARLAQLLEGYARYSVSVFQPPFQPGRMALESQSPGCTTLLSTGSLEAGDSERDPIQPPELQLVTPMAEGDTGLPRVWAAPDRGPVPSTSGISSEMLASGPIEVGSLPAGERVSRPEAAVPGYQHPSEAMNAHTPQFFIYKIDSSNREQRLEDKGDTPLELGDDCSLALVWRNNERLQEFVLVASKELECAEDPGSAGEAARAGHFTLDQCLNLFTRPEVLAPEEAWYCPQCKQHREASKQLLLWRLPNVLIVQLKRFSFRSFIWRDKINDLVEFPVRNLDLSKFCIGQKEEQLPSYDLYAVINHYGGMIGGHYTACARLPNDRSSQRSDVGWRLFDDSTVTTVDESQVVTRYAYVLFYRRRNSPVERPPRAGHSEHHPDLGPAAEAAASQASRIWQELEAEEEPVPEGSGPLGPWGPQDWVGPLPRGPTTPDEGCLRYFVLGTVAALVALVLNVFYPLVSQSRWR
Method in brief: (§1)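 HEK293T lysate (495 µg per sample, in Tris/CHAPS/IGEPAL buffer with protease inhibitors) was exposed in triplicate for 3 h to fragment at 200 µM or to vehicle, then to Biotin-Ahx-Ub-VS at 0.5 µM final for 1 h. Labelled DUBs were enriched on NeutrAvidin, digested with LysC and trypsin, and analysed by diaPASEF LC-MS/MS. Spectronaut label-free quantities were normalised to the global median, and values are average log2 ratios of fragment over vehicle from an unpaired t-test. Only proteins with ≥2 unique peptides were used.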

USP24 = USP24 (UniProt Q9UPU5)
USP24, sequence (Q9UPU5 whole entry): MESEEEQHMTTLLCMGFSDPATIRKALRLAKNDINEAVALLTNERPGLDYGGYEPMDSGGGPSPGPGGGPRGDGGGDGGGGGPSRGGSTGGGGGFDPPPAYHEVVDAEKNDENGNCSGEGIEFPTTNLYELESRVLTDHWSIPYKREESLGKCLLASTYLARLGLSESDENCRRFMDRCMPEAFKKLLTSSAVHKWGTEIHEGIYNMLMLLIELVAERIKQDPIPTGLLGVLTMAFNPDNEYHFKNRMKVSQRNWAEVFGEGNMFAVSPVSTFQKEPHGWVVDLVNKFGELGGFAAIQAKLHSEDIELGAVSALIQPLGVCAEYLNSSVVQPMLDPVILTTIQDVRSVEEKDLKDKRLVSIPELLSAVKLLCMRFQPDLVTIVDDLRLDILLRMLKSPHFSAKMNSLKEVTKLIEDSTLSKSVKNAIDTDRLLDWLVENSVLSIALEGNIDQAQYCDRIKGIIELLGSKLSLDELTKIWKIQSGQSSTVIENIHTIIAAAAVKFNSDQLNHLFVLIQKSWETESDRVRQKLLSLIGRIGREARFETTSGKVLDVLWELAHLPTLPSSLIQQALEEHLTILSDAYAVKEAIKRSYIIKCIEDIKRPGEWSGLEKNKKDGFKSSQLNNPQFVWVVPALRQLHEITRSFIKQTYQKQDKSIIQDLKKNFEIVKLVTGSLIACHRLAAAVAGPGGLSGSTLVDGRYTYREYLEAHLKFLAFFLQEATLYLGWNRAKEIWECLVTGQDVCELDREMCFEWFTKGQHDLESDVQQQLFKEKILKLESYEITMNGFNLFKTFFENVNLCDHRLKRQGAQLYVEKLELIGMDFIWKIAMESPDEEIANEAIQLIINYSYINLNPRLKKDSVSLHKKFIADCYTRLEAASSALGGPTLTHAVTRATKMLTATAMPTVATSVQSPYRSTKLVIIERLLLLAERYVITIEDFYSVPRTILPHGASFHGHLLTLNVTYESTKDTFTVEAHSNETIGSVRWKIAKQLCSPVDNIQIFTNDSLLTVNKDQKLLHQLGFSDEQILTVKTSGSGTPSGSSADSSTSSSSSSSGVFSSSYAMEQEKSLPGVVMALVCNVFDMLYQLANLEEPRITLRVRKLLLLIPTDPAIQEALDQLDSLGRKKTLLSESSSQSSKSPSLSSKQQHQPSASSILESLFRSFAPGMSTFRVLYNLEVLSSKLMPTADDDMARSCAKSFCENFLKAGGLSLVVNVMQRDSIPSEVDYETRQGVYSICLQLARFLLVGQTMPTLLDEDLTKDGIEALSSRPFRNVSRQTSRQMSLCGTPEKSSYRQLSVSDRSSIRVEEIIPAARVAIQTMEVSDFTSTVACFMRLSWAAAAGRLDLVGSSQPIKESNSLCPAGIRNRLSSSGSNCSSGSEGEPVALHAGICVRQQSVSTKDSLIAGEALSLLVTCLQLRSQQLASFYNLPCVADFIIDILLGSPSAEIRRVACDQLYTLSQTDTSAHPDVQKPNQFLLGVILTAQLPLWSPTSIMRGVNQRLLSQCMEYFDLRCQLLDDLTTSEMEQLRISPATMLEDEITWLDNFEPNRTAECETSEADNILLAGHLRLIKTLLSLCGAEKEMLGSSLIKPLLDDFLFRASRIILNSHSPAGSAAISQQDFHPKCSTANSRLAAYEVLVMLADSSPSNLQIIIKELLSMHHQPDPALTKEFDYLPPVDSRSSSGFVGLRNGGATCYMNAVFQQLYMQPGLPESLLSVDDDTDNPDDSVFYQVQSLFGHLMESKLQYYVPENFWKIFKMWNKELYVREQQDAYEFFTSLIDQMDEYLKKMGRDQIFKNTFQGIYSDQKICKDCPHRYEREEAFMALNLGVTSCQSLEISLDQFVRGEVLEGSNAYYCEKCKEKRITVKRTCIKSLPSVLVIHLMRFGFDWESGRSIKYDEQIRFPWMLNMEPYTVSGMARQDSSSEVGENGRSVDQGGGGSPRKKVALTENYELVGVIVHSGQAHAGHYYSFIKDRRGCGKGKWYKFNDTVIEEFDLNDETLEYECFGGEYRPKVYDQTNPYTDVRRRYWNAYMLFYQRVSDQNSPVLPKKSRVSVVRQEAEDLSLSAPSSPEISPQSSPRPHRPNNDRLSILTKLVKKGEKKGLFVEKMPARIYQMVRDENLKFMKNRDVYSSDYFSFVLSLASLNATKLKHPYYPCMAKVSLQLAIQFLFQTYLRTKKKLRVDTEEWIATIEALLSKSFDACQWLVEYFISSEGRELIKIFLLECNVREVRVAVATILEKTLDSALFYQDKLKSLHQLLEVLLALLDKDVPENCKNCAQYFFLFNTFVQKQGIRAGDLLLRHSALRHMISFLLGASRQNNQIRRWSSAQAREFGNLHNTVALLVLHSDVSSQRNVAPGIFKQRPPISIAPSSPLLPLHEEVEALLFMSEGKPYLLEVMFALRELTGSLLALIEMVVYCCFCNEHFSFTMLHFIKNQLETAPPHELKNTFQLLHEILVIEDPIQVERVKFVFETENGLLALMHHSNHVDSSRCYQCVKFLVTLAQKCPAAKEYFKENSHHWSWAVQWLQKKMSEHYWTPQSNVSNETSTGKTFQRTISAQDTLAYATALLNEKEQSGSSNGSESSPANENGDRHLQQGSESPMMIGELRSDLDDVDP
Method in brief: as §1

USP25 = target: T2, USP25 (UniProt Q9UHP3)
T2 sequence (whole entry): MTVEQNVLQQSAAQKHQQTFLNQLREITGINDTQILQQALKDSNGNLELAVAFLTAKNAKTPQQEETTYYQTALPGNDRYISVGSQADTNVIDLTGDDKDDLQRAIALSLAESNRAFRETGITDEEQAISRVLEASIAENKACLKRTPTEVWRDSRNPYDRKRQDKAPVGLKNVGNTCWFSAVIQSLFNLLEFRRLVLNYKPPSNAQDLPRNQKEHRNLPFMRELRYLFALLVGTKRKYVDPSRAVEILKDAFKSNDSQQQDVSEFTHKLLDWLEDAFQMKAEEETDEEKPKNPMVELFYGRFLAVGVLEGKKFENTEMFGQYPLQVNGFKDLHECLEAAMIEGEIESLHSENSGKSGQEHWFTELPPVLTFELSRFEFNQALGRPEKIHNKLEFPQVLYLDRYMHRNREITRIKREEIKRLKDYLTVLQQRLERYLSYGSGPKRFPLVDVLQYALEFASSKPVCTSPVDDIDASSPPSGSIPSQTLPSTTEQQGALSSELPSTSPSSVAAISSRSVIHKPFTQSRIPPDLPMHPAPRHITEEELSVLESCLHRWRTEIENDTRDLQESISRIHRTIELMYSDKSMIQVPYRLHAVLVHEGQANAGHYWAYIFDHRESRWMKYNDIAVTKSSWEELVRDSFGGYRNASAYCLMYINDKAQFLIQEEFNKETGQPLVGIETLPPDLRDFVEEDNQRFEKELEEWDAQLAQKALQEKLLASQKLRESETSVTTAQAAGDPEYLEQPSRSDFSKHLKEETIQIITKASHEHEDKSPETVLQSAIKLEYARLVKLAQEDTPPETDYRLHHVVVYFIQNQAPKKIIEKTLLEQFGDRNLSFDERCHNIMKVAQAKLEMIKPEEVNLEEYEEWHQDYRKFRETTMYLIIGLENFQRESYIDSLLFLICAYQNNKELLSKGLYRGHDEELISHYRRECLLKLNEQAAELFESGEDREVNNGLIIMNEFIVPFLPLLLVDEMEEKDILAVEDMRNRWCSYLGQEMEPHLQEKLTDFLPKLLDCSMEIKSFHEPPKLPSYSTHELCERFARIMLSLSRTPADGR
Method in brief: as §1

USP28 = target: T3, USP28 (UniProt Q96RU2)
T3 sequence (whole entry): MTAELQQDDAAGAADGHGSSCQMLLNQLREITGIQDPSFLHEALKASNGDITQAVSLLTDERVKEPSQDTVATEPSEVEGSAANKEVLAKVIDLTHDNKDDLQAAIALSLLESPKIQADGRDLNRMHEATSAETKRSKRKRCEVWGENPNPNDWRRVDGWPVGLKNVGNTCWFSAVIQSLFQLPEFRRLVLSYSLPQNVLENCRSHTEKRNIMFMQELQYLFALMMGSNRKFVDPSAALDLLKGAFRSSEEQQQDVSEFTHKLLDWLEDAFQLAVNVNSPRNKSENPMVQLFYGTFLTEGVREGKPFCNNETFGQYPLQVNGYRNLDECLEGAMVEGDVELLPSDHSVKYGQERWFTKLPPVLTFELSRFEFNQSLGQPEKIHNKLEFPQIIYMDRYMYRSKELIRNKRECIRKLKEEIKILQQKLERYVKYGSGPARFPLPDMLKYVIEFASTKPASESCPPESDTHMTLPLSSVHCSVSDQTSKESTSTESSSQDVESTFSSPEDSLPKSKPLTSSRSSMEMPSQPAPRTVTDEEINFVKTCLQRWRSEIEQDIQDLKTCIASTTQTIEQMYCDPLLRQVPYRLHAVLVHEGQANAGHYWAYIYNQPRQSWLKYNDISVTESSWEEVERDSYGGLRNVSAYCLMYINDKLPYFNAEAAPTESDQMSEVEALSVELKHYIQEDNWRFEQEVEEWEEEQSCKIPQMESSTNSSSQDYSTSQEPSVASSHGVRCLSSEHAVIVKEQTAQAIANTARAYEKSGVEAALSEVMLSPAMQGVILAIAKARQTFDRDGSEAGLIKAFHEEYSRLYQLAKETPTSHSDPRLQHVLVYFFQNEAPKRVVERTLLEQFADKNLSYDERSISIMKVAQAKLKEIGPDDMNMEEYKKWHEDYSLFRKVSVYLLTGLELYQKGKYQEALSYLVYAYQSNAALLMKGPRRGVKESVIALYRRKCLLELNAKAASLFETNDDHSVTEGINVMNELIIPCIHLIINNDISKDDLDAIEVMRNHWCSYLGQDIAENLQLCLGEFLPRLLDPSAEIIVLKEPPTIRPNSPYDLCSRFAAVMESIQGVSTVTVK
Method in brief: as §1

Measured: log2 ratio of Biotin-Ahx-Ub-VS probe labelling

CCN(C(=O)CCl)C1CCS(=O)(=O)C1 (centres undefined)
inactive: USP19 0.00457 | USP24 0.0946 | USP25 -0.0672 | USP28 -0.106

— the supplement of paper PMC11732987, “Enantioselective OTUD7B fragment discovery through chemoproteomics screening and high-throughput optimisation” (Communications Chemistry, 2025)
